This is a sample that favours compounds with a hit; in the whole collection about 2.9% have one here.
Granule exo inh: lytic granule exocytosis inhibition. inhibition, % at 10 µM. actives 0.66% (n = 360,000). TALL-104 LAMP-1 surface exposure, flow cytometry; cells stimulated with thapsigargin and PMA;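 active = inhibition above about 55%, limit read from the data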
PP1 inh: counter-screen for PP5 inhibitors: inhibitors of human PP1-alpha | actives 0.9% (n = 320,000) | purified PP1alpha, OMFP fluorescence | P62136 | AID 2235 | inhibition, % at 6.7 µM;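 active = inhibition above the mean inhibition of all tested compounds plus 3 SD, computed separately for each screening campaign, cut at about 15% in these data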
NadD block: NadD (S. aureus) enzyme inhibition | purified NadD enzyme, colorimetric absorbance read-out | inhibition, % at 20 µM | actives 0.78% (n = 360,000) | AID 602399; in the data active = inhibition above about 26%
Beta2AR agonist: activates human beta-2 adrenergic receptor causing internalization; P07550; Am2.2-beta2AR cells, FAP receptor internalization, flow cytometry; response, % (concentration not given with the values); actives 0.43% (n = 340,000); AID 504454;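 active = response above a set limit, near 3 SD of response in nonfluorescent compounds, cut at about 42% in these data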
Target sequence (P07550 whole entry, looked up): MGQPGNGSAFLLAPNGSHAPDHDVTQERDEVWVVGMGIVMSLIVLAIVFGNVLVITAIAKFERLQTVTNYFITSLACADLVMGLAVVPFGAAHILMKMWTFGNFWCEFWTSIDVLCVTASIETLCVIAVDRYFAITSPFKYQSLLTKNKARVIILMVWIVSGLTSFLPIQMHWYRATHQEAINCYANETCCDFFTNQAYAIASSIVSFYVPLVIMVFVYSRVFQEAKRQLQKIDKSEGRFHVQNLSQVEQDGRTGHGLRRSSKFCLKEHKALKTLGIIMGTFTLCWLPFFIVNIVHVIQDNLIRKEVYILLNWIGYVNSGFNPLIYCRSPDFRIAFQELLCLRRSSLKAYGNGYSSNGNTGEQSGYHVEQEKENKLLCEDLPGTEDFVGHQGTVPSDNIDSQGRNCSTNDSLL
GRK2 aptamer HTS: inhibitors of human GRK2 displacing RNA aptamer. bead flow cytometry, FAM-aptamer displacement from GRK2. inhibition of aptamer binding, % at 10 µM. actives 0.59% (n = 330,000);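 active = inhibition of aptamer binding above 40%, roughly 3 SD of noise, on plates passing a quality check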;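 also: median bead fluorescence of bound FAM aptamer so fluorescent compounds give negative values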
PP1 inh confirm: human PP1 phosphatase inhibition, confirmation; shares compounds with PP1 inh; purified PP1alpha, OMFP substrate fluorescence; inhibition, % at 6.7 µM; actives 52% (n = 1,900);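 active = mean PP1 inhibition above a set limit taken from the earlier primary screen, cut at about 15% in these data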
PP5 inh counter: PP5 phosphatase inhibition, counter-screen for PP1 inhibitors; inhibition, % at 6.7 µM; shares compounds with PP1 inh; purified PP5c, OMFP fluorescence; actives 4% (n = 1,900);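 active = mean PP5 inhibition over triplicate wells above about 9.5% taken from the earlier PP1 screen, limit read from the data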
Numbers without * were called inactive.

Results for COc1ccccc1CNC(=O)C(NS(=O)(=O)c1ccc2c(c1)oc(=O)n2C)C(C)C (configuration not stated) ?
Granule exo inh: 7.5; PP1 inh: 26.6*; NadD block: -0.6; Beta2AR agonist: -2.5; GRK2 aptamer HTS: 0.0; PP1 inh confirm: -2.6; PP5 inh counter: -1.1

How did S=c1[nH]nc(-c2cccnc2)n1-c1ccc2c(c1)OCCO2 do in these assays?
Granule exo inh: -2.5; PP1 inh: 51.7*; NadD block: 1.7; Beta2AR agonist: 10.0; GRK2 aptamer HTS: 0.0; PP1 inh confirm: -1.6; PP5 inh counter: -3.8

What do the screens show for `Cc1cccnc1Nc1nc(-c2ccccn2)cs1`?
Granule exo inh: -0.5; PP1 inh: 28.4*; NadD block: -2.5; Beta2AR agonist: 13.1; GRK2 aptamer HTS: 4.0; PP1 inh confirm: 35.6*; PP5 inh counter: 5.1

Results for C#CCOCCOCCOCCNc1nc(N2CCN(C(=O)CCCCCCCCCCNC(=O)[C@H]([C@@H](C)CC)n3cc(CCCCCN)nn3)CC2)nc(N2CCN(C(=O)CCCCCCCCCCNC(=O)[C@@H]([C@H](C)O)n3cc(C)nn3)CC2)n1 ?
Granule exo inh: -7.7; PP1 inh: 53.9*; NadD block: 32.6*; Beta2AR agonist: 29.2; GRK2 aptamer HTS: 3.0; PP1 inh confirm: 40.8*; PP5 inh counter: 0.0

What do the screens show for `CCCN(CCC)CC(O)Cn1cc(/C=C/C(=O)c2cccs2)c2ccccc21` (configuration not stated)?
Granule exo inh: 45.1; PP1 inh: 4.8; NadD block: -1.9; Beta2AR agonist: 2.8; GRK2 aptamer HTS: 0.0

Results for COc1ccc(C(=O)Nc2ccccc2C(=O)N/N=C/c2ccco2)cc1 ?
Granule exo inh: -4.6; PP1 inh: -1.2; NadD block: 1.1; Beta2AR agonist: -10.5; GRK2 aptamer HTS: 1.0

What do the screens show for `COc1ccc(Cl)cc1NC(=O)c1nnn(CC(=O)Nc2ccc3c(c2)OCO3)c1N`?
Granule exo inh: -1.0; PP1 inh: 24.7*; NadD block: 15.1; Beta2AR agonist: -10.9; GRK2 aptamer HTS: 3.0; PP1 inh confirm: 25.9*; PP5 inh counter: -4.8

How did Cc1cc2nc(-c3cccc(Cl)c3)c(Cc3ccsc3)n2c(C)c1Br do in these assays?
Granule exo inh: 22.4; NadD block: 16.7

How did O=C(COC(=O)c1ccc2ccccc2n1)NCc1ccccc1 do in these assays?
Granule exo inh: -2.7; PP1 inh: -2.0; NadD block: -0.8; Beta2AR agonist: 5.1; GRK2 aptamer HTS: 0.0

What do the screens show for `CCc1nnc(NC(=O)c2sc3nc4c(cc3c2N)CCCCCC4)s1`?
Granule exo inh: -3.1; PP1 inh: 21.8*; NadD block: 11.4; Beta2AR agonist: 7.2; GRK2 aptamer HTS: 0.0; PP1 inh confirm: 28.5*; PP5 inh counter: -4.5

Results for COC(=O)c1cc(-c2ccc(C)o2)nc2ccccc12 ?
Granule exo inh: 50.4; PP1 inh: 1.7; NadD block: 0.5; Beta2AR agonist: 0.6; GRK2 aptamer HTS: 7.0

What do the screens show for `Nc1nccc(SCc2ccccc2)n1`?
Granule exo inh: 1.2; NadD block: -1.8; Beta2AR agonist: 6.6

Results for OC[C@@H]1CN(Cc2ccc3c(c2)OCO3)C[C@H](n2cnc3c(N4CCN(c5ccccc5)CC4)ncnc32)O1 ?
Granule exo inh: 1.9; NadD block: -4.3

What do the screens show for `NC(=O)CC(NC(=O)Cc1cccc2ccccc12)c1ccc(NC2CCCCC2)c([N+](=O)[O-])c1` (configuration not stated)?
Granule exo inh: -0.3; PP1 inh: 19.7*; NadD block: 12.0; Beta2AR agonist: -5.3; GRK2 aptamer HTS: 2.0; PP1 inh confirm: 24.1*; PP5 inh counter: -7.3

How did CCOc1ccccc1/C=C/c1onc(C)c1S(=O)(=O)N1CCC(C(=O)NC(C)C)CC1 do in these assays?
Granule exo inh: -1.3; PP1 inh: -1.3; NadD block: -12.3; Beta2AR agonist: 9.6; GRK2 aptamer HTS: 0.0
